# Laboratory results: PubChem BioAssay (NCATS)
# Results filed as inconclusive are left out. Entries that show only a call come without a potency. Active and inactive are the calls of the source. The call rests on the fitted dose curve; in most records, active means well fitted curve in the direction sought with a large enough effect; inconclusive means small, poorly fitted or top-dose-only effect, or another doubt; inactive means no such curve, though single readings can be large; an effect the other way counts as inactive or inconclusive.
# Assay: qHTS for Inhibitors of ATXN expression: Validation of Cytotoxic Assay (AID 588349)
# Conditions: cytotoxicity counter-screen for ATXN expression inhibitors, cell viability; series mostly up to 57.1 µM
# Outline: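 Titrated compounds are added to cultured HEK293 cells, which are then held at 37 degrees C for 72 hr; loss of intracellular ATP, measured with CellTiter Glo, indicates toxicity.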
# Potency means the concentration at half of the fitted maximal effect.
row,SMILES,Potency
1,NC(=O)c1cn(Cc2c(F)cccc2F)nn1,inactive
2,CN1CCN(CC(=O)N2c3ccccc3C(=O)Nc3cccnc32)CC1,inactive
3,COc1ccc([C@@H]2Sc3ccccc3N(CCN(C)C)C(=O)[C@@H]2OC(C)=O)cc1,inactive
4,CC(C)COCC(CN(Cc1ccccc1)c1ccccc1)N1CCCC1 (stereo not given),inactive
5,C[n+]1cc2c3c(ccc2c2ccc4cc5c(cc4c21)OCO5)OCO3,3.55 µM (active)
6,CN(C)C(=O)Oc1ccc[n+](C)c1,inactive
7,CCCC(C(=O)OCCN(CC)CC)(c1ccccc1)c1ccccc1,inactive
8,CCn1ccnc1CC1COc2ccccc2O1 (stereo not given),inactive
9,NC1=NCC2c3ccccc3Cc3ccccc3N12 (stereo not given),inactive
10,Cc1nc2c([nH]1)c(=O)n(C)c(=O)n2Cc1ccco1,inactive
11,C[C@]12CC[C@@H]3c4ccc(O)cc4C[C@@H](CCCCCCCCCS(=O)CCCC(F)(F)C(F)(F)F)[C@H]3[C@@H]1CC[C@@H]2O (stereo not given in full),inactive
12,Cc1nc2ccccn2c(=O)c1CCN1CCC(C(=O)c2ccc(F)cc2)CC1,inactive
13,Cc1cccc(C)c1NC(=O)C(C)N (stereo not given),inactive
14,C#CCN(C)CCCOc1ccc(Cl)cc1Cl,inactive
15,CC(C)[N+](C)(CCOC(=O)C1c2ccccc2Oc2ccccc21)C(C)C,inactive
16,COc1ccc(CN(CCN(C)C)c2ccccn2)cc1,inactive
17,CN1C[C@H](C(=O)N[C@]2(C)O[C@@]3(O)[C@@H]4CCCN4C(=O)[C@H](Cc4ccccc4)N3C2=O)C[C@@H]2c3cccc4[nH]cc(c34)C[C@H]21,inactive
18,CC(=O)[C@@]1(O)CC[C@H]2[C@@H]3CCC4=CC(=O)CC[C@]4(C)[C@H]3CC[C@@]21C,inactive
19,CNC1(C)C2CCC(C2)C1(C)C (stereo not given),inactive
20,CCCCNc1c(C(=O)OCC)c(C)nc2c1cnn2CC,inactive
21,CN1C(=O)CC[C@H]1c1cccnc1,inactive
22,Cc1nc2sccn2c(=O)c1CCN1CCC(=C(c2ccc(F)cc2)c2ccc(F)cc2)CC1,inactive
23,COc1cc(Cc2cnc(N)nc2N)cc(OC)c1OC,inactive
24,C[C@@H](O)[C@H]1C(=O)N2C(C(=O)O)=C(SCCN=CN)C[C@H]12,inactive
25,CN(C)[C@@H]1C(=O)C(C(N)=O)=C(O)[C@@]2(O)C(=O)C3=C(O)c4c(O)ccc(Cl)c4[C@@H](O)[C@H]3C[C@@H]12,inactive
26,C[C@]12CCC(=O)C=C1CC[C@@H]1[C@@H]2C(=O)C[C@@]2(C)[C@H]1CC[C@]2(O)C(=O)CO,inactive

# Assay: qHTS for Inhibitors of ATXN expression: Validation (AID 588378); further: nearly all actives have a fitted effect of over 75% in size
# Conditions: cell-based ATXN2 expression reporter assay, luminescence; series mostly up to 57.1 µM
# Outline: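 Luciferase luminescence (Bright-Glo) from an ATXN2-FFLuc HEK293 line after 24 h compound exposure at 37 °C, preceded by a CellTiter-Fluor fluorescence viability read. Serial dilutions of a reference ATXN2 inhibitor and a luciferase inhibitor served as controls.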
row,SMILES,Potency
1,NC(=O)c1cn(Cc2c(F)cccc2F)nn1,inactive
2,CN1CCN(CC(=O)N2c3ccccc3C(=O)Nc3cccnc32)CC1,inactive
3,COc1ccc2c(c1OC)C(=O)O[C@@H]2[C@H]1c2c(cc3c(c2OC)OCO3)CCN1C,inactive
4,COc1ccc([C@@H]2Sc3ccccc3N(CCN(C)C)C(=O)[C@@H]2OC(C)=O)cc1,inactive
5,CCOC(=O)C1=C(C)NC(C)=C(C(=O)OC)C1c1cccc([N+](=O)[O-])c1 (stereo not given),inactive
6,CC(C)COCC(CN(Cc1ccccc1)c1ccccc1)N1CCCC1 (stereo not given),inactive
7,C[n+]1cc2c3c(ccc2c2ccc4cc5c(cc4c21)OCO5)OCO3,6.31 µM (active)
8,CN(C)C(=O)Oc1ccc[n+](C)c1,inactive
9,CCCC(C(=O)OCCN(CC)CC)(c1ccccc1)c1ccccc1,inactive
10,CCn1ccnc1CC1COc2ccccc2O1 (stereo not given),inactive
11,NC1=NCC2c3ccccc3Cc3ccccc3N12 (stereo not given),inactive
12,Cc1nc2c([nH]1)c(=O)n(C)c(=O)n2Cc1ccco1,inactive
13,COc1cc(C(=O)OCCCN2CCCN(CCCOC(=O)c3cc(OC)c(OC)c(OC)c3)CC2)cc(OC)c1OC,inactive
14,C[C@]12CC[C@@H]3c4ccc(O)cc4C[C@@H](CCCCCCCCCS(=O)CCCC(F)(F)C(F)(F)F)[C@H]3[C@@H]1CC[C@@H]2O (stereo not given in full),inactive
15,Cc1nc2ccccn2c(=O)c1CCN1CCC(C(=O)c2ccc(F)cc2)CC1,inactive
16,Cc1cccc(C)c1NC(=O)C(C)N (stereo not given),inactive
17,C#CCN(C)CCCOc1ccc(Cl)cc1Cl,inactive
18,CC(C)[N+](C)(CCOC(=O)C1c2ccccc2Oc2ccccc21)C(C)C,inactive
19,CN1C[C@H](C(=O)N[C@]2(C)O[C@@]3(O)[C@@H]4CCCN4C(=O)[C@H](Cc4ccccc4)N3C2=O)C[C@@H]2c3cccc4[nH]cc(c34)C[C@H]21,inactive
20,CC(=O)[C@@]1(O)CC[C@H]2[C@@H]3CCC4=CC(=O)CC[C@]4(C)[C@H]3CC[C@@]21C,inactive
21,CNC1(C)C2CCC(C2)C1(C)C (stereo not given),inactive
22,CCCCNc1c(C(=O)OCC)c(C)nc2c1cnn2CC,inactive
23,Nc1nc(N)c2nc(-c3ccccc3)c(N)nc2n1,inactive
24,CC1=C(C)C(=O)C(CCCCC#CCCCC#CCO)=C(C)C1=O,20 µM (active)
25,CN1C(=O)CC[C@H]1c1cccnc1,inactive
26,COc1cc(Cc2cnc(N)nc2N)cc(OC)c1OC,inactive
27,C[C@@H](O)[C@H]1C(=O)N2C(C(=O)O)=C(SCCN=CN)C[C@H]12,inactive
28,CN(C)[C@@H]1C(=O)C(C(N)=O)=C(O)[C@@]2(O)C(=O)C3=C(O)c4c(O)ccc(Cl)c4[C@@H](O)[C@H]3C[C@@H]12,inactive
29,C[C@]12CCC(=O)C=C1CC[C@@H]1[C@@H]2C(=O)C[C@@]2(C)[C@H]1CC[C@]2(O)C(=O)CO,inactive
